Source: PubChem BioAssay (National Center for Advancing Translational Sciences (NCATS))
Only some compounds are listed: those with a hit (about 1.3% of all), similar ones and a draw of the others.
IL2 activator: IL-2 activation; IL-2 activation reporter assay, cell-based qHTS; stimulated with anti-CD3/CD4/CD28 beads; in transgenic mouse T cells; activation, % (series mostly up to about 46 µM); actives 0.065% (n = 360,000); AID 652025; in the data active = activation above about 50%; inconclusive = mostly about 30% to 49%; note: 0% is about no effect
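Using fluorescent plate cytometry, EGFP and DsRed are detected in transgenic mouse T cells stimulated 18 h at 37 degrees C with antibody-coated beads after 60 min compound pretreatment.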
p53 reactivator: restores transcriptional activity of mutant p53 | AID 504706 | Potency, µM (doses to about 92.2 µM), for the others: at the top dose activity change, positive = activation, usual class: activators | H1299 p53-A138V BP100-luciferase reporter, luminescence, 24 h | actives 0.063% (n = 320,000); note: potency is the fitted concentration of half-maximal effect; % of control where 0% means no effect; nearly all actives have a fitted effect of over 45% in size
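H1299 (p53-null), stable ts p53-A138V + BP100-Luc; 1000 cells/well, Opti-MEM/10% FBS; cpd 4 pt, 1:5; 24 h, 37 deg C, 5% CO2; detection reagent 10 min RT; luminescence.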
TCR activator: activates T cell receptor signaling | primary human leukocytes, anti-CD3, IL-2 HTRF, 48 h | 330,000 tested, under 10 active | Potency, µM (doses to about 9.22 µM), for inactives: at the top dose activation of IL-2 secretion, actives largely listed as activators; note: % of control where 0% means no effect
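Primary human leukocytes receive a-CD3 beads and test compound and are incubated 48 hr. Secreted IL-2 is then assayed by HTRF, measuring 665nm acceptor emission after 320nm excitation of the europium donor.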
BRCA1 expr act: increases BRCA1 expression; actives 1.1% (n = 380,000); Potency, µM (titrated, usually from 46.1 µM), inactives show at the highest dose activation, usual class: activators; MCF7-BRCA1-FFLuc reporter, luminescence, 48 h; response scale: scaled: vehicle 0%, 10 µM genistein 100%; note: potency is the fitted concentration of half-maximal effect; nearly all actives have a fitted effect of over 80% in size
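Activators of BRCA1 expression were detected as increased firefly luciferase luminescence in engineered MCF7 cells after 48 h compound incubation. Signals were scaled to genistein 10 microM as full activation.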
Mito fusion yeast: inhibitors of mitochondrial division or activators of mitochondrial fusion; S. cerevisiae fusion-defective mutant growth rescue, CellTiterGlo 48 h; Potency, µM (titrated, usually from 46.1 µM), for the others: at the highest dose growth rescue (activation), hits mostly activators; actives 0.23% (n = 320,000); note: potency is the fitted concentration of half-maximal effect; % of control where 0% means no effect; nearly all actives have a fitted effect of over 45% in size
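Growth-rescue viability read-out: after 48 h at the non-permissive 37C in glycerol/ethanol YPEG, yeast mitochondrial fusion mutants are measured by CellTiterGlo luminescence; compounds (23 nl pinned per well) restoring growth score as division inhibitors or fusion activators.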
* = called active by the depositor; ? = inconclusive; . = no result shown; [ ] = dose if it differs, or a comment. Unless noted, calls come from the whole dose curve; as a rule, active = well fitted curve in the direction sought with a large enough effect; inconclusive = small, poorly fitted or top-dose-only effect, or another doubt; inactive = no such curve, though single readings can be large; an effect the other way counts as inactive or inconclusive.

SMILES	IL2 activator	p53 reactivator	TCR activator	BRCA1 expr act	Mito fusion yeast
O=C(Nc1ccc(F)c(Cl)c1)c1cc(C2CCCN(C(=O)C3CC3)C2)on1 (stereo not given)	2.1	.	.	2.82µM*	.
Cc1cc(N/N=C/c2ccncc2)nc2ccccc12	-0.5	-2.2%	-0.3%	5.62µM*	1.1%
CN(C)/C=C/C(=O)c1ccc(F)cc1	-2.4	9.1%	0.5%	7.6%	2.4%
CC(C)c1ccc(NC(=O)C2=NNC(=O)CC2)cc1	-1.0	6.3%	0.7%	2.24µM*	6.1%
CCOc1ccc(-c2n[nH]c(C(=O)NN)c2C)cc1	-0.1	?	-2.6%[46.1 µM]	10µM*	?
OC(Cn1cncn1)c1ccc(Cl)cc1 (stereo not given)	1.0	0.7%	4.8%	-17.0%	-4.5%
O=C(c1ccc(Br)s1)N1CCN(c2ccccn2)CC1	0.3	-9.5%	.	-3.4%	4.8%
O=C(Nc1ccnc(=O)[nH]1)c1sc2ccccc2c1Cl	-2.1	16.5%	-6.5%	5.62µM*	0.8%
Cc1ccc2c(c1)N(S(=O)(=O)c1ccc(CN3C(=O)c4cccnc4C3=O)cc1)CCO2	-1.9	-2.0%	0.9%	7.3%	11.2µM*
CCOc1ccc(N2C(=O)c3ccccc3C2O)cc1 (stereo not given)	0.0	?	0.4%	6.31µM*	0.8%
Nc1sccc1C(=O)c1ccc(Cl)cc1	0.8	?	-5.8%	6.31µM*	5.2%
Cc1nc(-c2ccc(S(=O)(=O)N(C)Cc3ccccc3)cc2)co1	.	.	.	3.6%	.
Cc1cc(NC(=O)c2cccc(Oc3ccccc3)c2)n[nH]1	0.8	24.4%	-1.6%	11.2µM*	2.7%
C=CCN(CC=C)c1ccc(/C=C/c2ccnc3ccccc23)cc1	.	.	.	18.1%	.
c1ccc(-c2nc(-c3cnc4ccccc4n3)cs2)cc1	.	.	.	14.1%	.
COCC(=O)n1nc(-c2ccccc2)nc1NCc1cccs1	-0.9	15.8%	2.0%	10µM*	-6.1%
COc1ccccc1CNC(=O)CC(c1ccc(C)cc1)N1Cc2ccccc2C1=O (stereo not given)	.	.	.	7.7%	.
O=C1OC(c2ccccc2)=C/C1=C/N1CCOCC1	-0.6	?	-0.1%[46.1 µM]	12.6µM*	0.0%
O=C(O)c1[nH]n(-c2ccc(S(=O)(=O)O)cc2)c(=O)c1N=Nc1ccc(S(=O)(=O)O)cc1	.	.	.	4.9%	.
OCc1cn(Cc2ccc(O)c3ncccc23)cn1	.	.	.	.	7.5%
O=c1oc(=O)c2ccccc2c2ccccc12	-4.9	.	3.7%	-10.2%	.
CCCSCCCNC(=O)CN1C(=O)COc2ccc(S(=O)(=O)N3CCC(C)CC3)cc21	.	.	.	0.0%	.
COc1ccc(CC(=O)N2CCc3ccccc3C2)cc1	-1.8	15.5%	-0.6%	56.3%	1.4%
CC(C)(C)C(=O)Nc1ccc2nc(SCCOc3ccccc3Cl)sc2c1	.	.	.	-17.8%	.
Cc1ccc(S(=O)(=O)N2CCN(c3nc(C(N)=O)nc4ccccc34)CC2)cc1	.	.	.	0.3%	.
SMILES	IL2 activator	p53 reactivator	TCR activator	BRCA1 expr act	Mito fusion yeast
O=C(Nc1ccc(OC(F)F)cc1)c1nc(SCc2ccccc2F)ncc1Cl	.	.	.	-5.8%	.
CCOC(=O)c1ccc(NC(=S)N2CCSC2c2ccc(Br)cc2)cc1 (stereo not given)	5.1	15.2%	-11.1%[46.1 µM]	-25.8%	22.4µM*
O=C(NN=Cc1ccc2c(c1)OCO2)c1ccccc1	-0.4	.	12.5%	?	.
O=S(=O)(c1ccc(Cl)cc1)N1CCN(c2nc(-c3ccc(F)cc3)nc3cc(Cl)ccc23)CC1	.	.	.	5.7%	.
O=C(/C=C/c1ccc([N+](=O)[O-])cc1)NCCSc1ccccc1	-0.8	-7.1%	5.6%	-4.2%	3.9%
COC(=O)c1c(NC(=O)C2C3C=CC(CC3)C2C(=O)O)sc(C)c1C (stereo not given)	0.3	-2.5%	1.6%[46.1 µM]	-3.0%	25.7%
CC(C)NC(=O)c1cccc2c(-c3ccc(F)c(F)c3)coc12	-0.3	.	.	1µM*	.
CCOC(=O)c1ccc(NCCOC)c([N+](=O)[O-])c1	0.9	4.6%	7.6%	12.6µM*	-0.5%
Brc1ccc(C=C2C=c3ccccc3=C2)cc1	.	.	.	9.6%	.
COc1ccccc1CN(C)CC(=O)c1c(C)[nH]c2ccccc12	.	.	.	-38.4%	.
CN1CCN(c2ccnc(N(C)CCCCCCN)n2)CC1	.	.	.	-5.1%	.
COc1cc2nc(N3CCCN(C)CC3)nc(NC3CCOCC3)c2cc1OC	.	.	.	-29.3%	.
COc1cccc(-c2nnc(NC(=O)c3cccs3)s2)c1	0.2	6.7%	-2.4%	3.98µM*	-0.6%
CCc1ccccc1NNC(=O)c1sccc1Cl	.	.	.	0.0%	.
c1ccc(CSCc2cn3ccsc3n2)cc1	0.7	?	-46.4%	8.91µM*	-11.4%
CCOC(=O)c1sc(=NC(=O)CCSc2ccccc2)n(C)c1C	-0.6	18.4%	.	10µM*	0.4%
C=C(C)CSc1nnc(-c2ccc(OC)cc2)n1N	1.8	?	-0.9%	?	6.0%
S=C(NN=Cc1ccc2c(c1)OCO2)NN=Cc1ccc2c(c1)OCO2	-0.5	.	9.4%	3.2%	.
COc1ccc(-c2nnc(NC(=O)c3ccco3)s2)cc1	0.2	?	1.7%	?	8.8%
COc1cc(OC)c(/C=C/c2cc3ccccc3c[n+]2C)c(OC)c1	.	.	.	-41.8%	.
O=C(N1CCN(c2ccccn2)CC1)N1c2ccccc2Sc2ccccc21	-2.6	12.2%	-46.3%	-81.3%	11.2µM*
CC(=O)c1sc(NC(=O)c2ccc3c(c2)OCO3)nc1C	-3.0	26.6%	1.4%	2.51µM*	-1.5%
O=C(Cc1ccccc1)c1ccc(N2CCOCC2)cc1	-0.1	.	1.0%	11.2µM*	.
O=C(CCc1ccccc1)Nc1nc2c(F)cc(F)cc2s1	-2.4	14.7%	-2.1%	10µM*	-1.9%
COc1cc2c(cc1N)-c1ccc(N)cc1C2	-6.5	.	4.9%	7.94µM*	.
CCOc1ccc(-c2cnc3cccnn23)cc1	0.0	.	.	7.08µM*	.
CSc1nsc(SCC(=O)Nc2ccc(NC(C)=O)cc2)n1	-2.0	2.7%	-0.2%	3.7%	-14.6%
c1ccc(CCCCc2ccncc2)cc1	-0.8	.	-1.0%	12.3%	.
CC(=NNC(=O)c1cccs1)c1ccc2c(c1)OCCO2	-0.6	?	-8.0%	?	.
CCN(C(=O)Cn1cnc2onc(-c3ccc(F)cc3)c2c1=O)c1cc(C)ccc1C	.	.	.	18.4%	.
